# Data reported in the supplement of paper PMC6992640.
# What was measured:
# Assay in all cases: cell viability of combination (% of vehicle); higher = less cytotoxic
# Details in all cases: 1 µM; 72 h; partner dose: 10 nM
# [1] = system: HCI01 (cells of a triple-negative basal-like breast cancer xenograft)
# Experimental: (§1)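 PDX cells were treated for 72 h with each drug at 1 µM plus carfilzomib (10 nM; 100 nM for WHIM2). Luciferase viability is expressed as percent of vehicle.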
# [2] = system: UCD52 (cells of a triple-negative basal-like breast cancer xenograft)
# Experimental: as §1
# [3] = system: WHIM30 (cells of a triple-negative basal-like breast cancer xenograft)
# Experimental: as §1
# [4] = system: HCI01; remark: listed apart in the source
# Experimental: (§2)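 PDX cells were treated for 72 h with each drug at 1 µM plus afatinib (10 nM; 1 µM for WHIM30). Luciferase viability is expressed as percent of vehicle.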
# [5] = system: UCD52; remark: listed apart in the source
# Experimental: as §2
# [6] = system: WHIM2 (cells of a triple-negative basal-like breast cancer xenograft)
# Experimental: as §2
smiles,measurement,setting,value
Cl.Fc1ccc(C2CCNCC2COc2ccc3c(c2)OCO3)cc1 (stereo not drawn) [Paroxetine HCl] + CC(C)C[C@H](NC(=O)[C@H](CCc1ccccc1)NC(=O)CN1CCOCC1)C(=O)N[C@@H](Cc1ccccc1)C(=O)N[C@@H](CC(C)C)C(=O)[C@@]1(C)CO1 [Carfilzomib],cell viability of combination,[1],90.8
same,cell viability of combination,[2],54.7
CCCCc1oc2ccc(NS(C)(=O)=O)cc2c1C(=O)c1ccc(OCCCN(CCCC)CCCC)cc1.Cl [Dronedarone HCl] + CC(C)C[C@H](NC(=O)[C@H](CCc1ccccc1)NC(=O)CN1CCOCC1)C(=O)N[C@@H](Cc1ccccc1)C(=O)N[C@@H](CC(C)C)C(=O)[C@@]1(C)CO1 [Carfilzomib],cell viability of combination,[1],92.3
same,cell viability of combination,[2],59.9
same,cell viability of combination,[3],12.7
O=C(O)c1cc(O)c(O)c(O)c1 [Gallic acid] + CC(C)C[C@H](NC(=O)[C@H](CCc1ccccc1)NC(=O)CN1CCOCC1)C(=O)N[C@@H](Cc1ccccc1)C(=O)N[C@@H](CC(C)C)C(=O)[C@@]1(C)CO1 [Carfilzomib],cell viability of combination,[1],74.5
same,cell viability of combination,[2],60.9
COc1ccc(C[C@H](N)C(=O)N[C@@H]2[C@H](O)[C@H](n3cnc4c(N(C)C)ncnc43)O[C@@H]2CO)cc1.Cl.Cl [Puromycin dihydrochloride] + CC(C)C[C@H](NC(=O)[C@H](CCc1ccccc1)NC(=O)CN1CCOCC1)C(=O)N[C@@H](Cc1ccccc1)C(=O)N[C@@H](CC(C)C)C(=O)[C@@]1(C)CO1 [Carfilzomib],cell viability of combination,[1],76.4
same,cell viability of combination,[2],13.8
CCOc1cc2ncc(C#N)c(Nc3ccc(OCc4ccccn4)c(Cl)c3)c2cc1NC(=O)C=CCN(C)C [Neratinib (HKI-272)] + CC(C)C[C@H](NC(=O)[C@H](CCc1ccccc1)NC(=O)CN1CCOCC1)C(=O)N[C@@H](Cc1ccccc1)C(=O)N[C@@H](CC(C)C)C(=O)[C@@]1(C)CO1 [Carfilzomib],cell viability of combination,[1],87.8
same,cell viability of combination,[2],48.7
C=CC(=O)N1CCC(Oc2cc3c(Nc4ccc(Cl)c(Cl)c4F)ncnc3cc2OC)CC1 [Poziotinib] + CC(C)C[C@H](NC(=O)[C@H](CCc1ccccc1)NC(=O)CN1CCOCC1)C(=O)N[C@@H](Cc1ccccc1)C(=O)N[C@@H](CC(C)C)C(=O)[C@@]1(C)CO1 [Carfilzomib],cell viability of combination,[1],52.8
same,cell viability of combination,[2],28.9
same,cell viability of combination,[3],8.92
Cc1c(-c2ccc(O)cc2)n(Cc2ccc(OCCN3CCCCCC3)cc2)c2ccc(O)cc12.Cl [Bazedoxifene HCl] + CC(C)C[C@H](NC(=O)[C@H](CCc1ccccc1)NC(=O)CN1CCOCC1)C(=O)N[C@@H](Cc1ccccc1)C(=O)N[C@@H](CC(C)C)C(=O)[C@@]1(C)CO1 [Carfilzomib],cell viability of combination,[1],107
same,cell viability of combination,[2],64.4
same,cell viability of combination,[3],11.3
CC(NCCCc1cccc(C(F)(F)F)c1)c1cccc2ccccc12.Cl (stereo not drawn) [Cinacalcet HCl] + CC(C)C[C@H](NC(=O)[C@H](CCc1ccccc1)NC(=O)CN1CCOCC1)C(=O)N[C@@H](Cc1ccccc1)C(=O)N[C@@H](CC(C)C)C(=O)[C@@]1(C)CO1 [Carfilzomib],cell viability of combination,[1],89.6
same,cell viability of combination,[2],59.9
Cl.Cl.Fc1ccc(C(c2ccc(F)cc2)N2CCN(CC=Cc3ccccc3)CC2)cc1 [Flunarizine 2HCl] + CC(C)C[C@H](NC(=O)[C@H](CCc1ccccc1)NC(=O)CN1CCOCC1)C(=O)N[C@@H](Cc1ccccc1)C(=O)N[C@@H](CC(C)C)C(=O)[C@@]1(C)CO1 [Carfilzomib],cell viability of combination,[1],103
same,cell viability of combination,[2],61.1
Clc1ccc(C(Cn2ccnc2)OCc2c(Cl)cccc2Cl)c(Cl)c1.O=[N+]([O-])O (stereo not drawn) [Isoconazole nitrate] + CC(C)C[C@H](NC(=O)[C@H](CCc1ccccc1)NC(=O)CN1CCOCC1)C(=O)N[C@@H](Cc1ccccc1)C(=O)N[C@@H](CC(C)C)C(=O)[C@@]1(C)CO1 [Carfilzomib],cell viability of combination,[1],92.6
same,cell viability of combination,[2],61.5
CC(=O)C1(O)Cc2c(O)c3c(c(O)c2C(OC2CC(N)C(O)C(C)O2)C1)C(=O)c1ccccc1C3=O.Cl (stereo not drawn) [Idarubicin HCl] + CC(C)C[C@H](NC(=O)[C@H](CCc1ccccc1)NC(=O)CN1CCOCC1)C(=O)N[C@@H](Cc1ccccc1)C(=O)N[C@@H](CC(C)C)C(=O)[C@@]1(C)CO1 [Carfilzomib],cell viability of combination,[1],187
same,cell viability of combination,[2],21.1
Nc1c(CC(=O)[O-])cccc1C(=O)c1ccccc1.O.[Na+] [Amfenac Sodium Monohydrate] + CC(C)C[C@H](NC(=O)[C@H](CCc1ccccc1)NC(=O)CN1CCOCC1)C(=O)N[C@@H](Cc1ccccc1)C(=O)N[C@@H](CC(C)C)C(=O)[C@@]1(C)CO1 [Carfilzomib],cell viability of combination,[1],76.5
same,cell viability of combination,[2],66.3
same,cell viability of combination,[3],23.7
COc1cc2ncnc(Nc3ccc(F)c(Cl)c3)c2cc1NC(=O)C=CCN1CCCCC1 + CC(C)C[C@H](NC(=O)[C@H](CCc1ccccc1)NC(=O)CN1CCOCC1)C(=O)N[C@@H](Cc1ccccc1)C(=O)N[C@@H](CC(C)C)C(=O)[C@@]1(C)CO1 [Carfilzomib],cell viability of combination,[1],68.1
same,cell viability of combination,[2],34.1
same,cell viability of combination,[3],14.6
CO[C@H]1C[C@@H]2CC[C@@H](C)[C@@](O)(O2)C(=O)C(=O)N2CCCC[C@H]2C(=O)O[C@H]([C@H](C)C[C@@H]2CC[C@@H](O)[C@H](OC)C2)CC(=O)[C@H](C)/C=C(\C)[C@@H](O)[C@@H](OC)C(=O)[C@H](C)C[C@H](C)/C=C/C=C/C=C/1C [Rapamycin (Sirolimus)] + CC(C)C[C@H](NC(=O)[C@H](CCc1ccccc1)NC(=O)CN1CCOCC1)C(=O)N[C@@H](Cc1ccccc1)C(=O)N[C@@H](CC(C)C)C(=O)[C@@]1(C)CO1 [Carfilzomib],cell viability of combination,[1],68.3
same,cell viability of combination,[2],49.1
same,cell viability of combination,[3],25.8
CN(C)CC=CC(=O)Nc1cc2c(Nc3ccc(F)c(Cl)c3)ncnc2cc1OC1CCOC1.O=C(O)C=CC(=O)O.O=C(O)C=CC(=O)O (stereo not drawn) [Afatinib dimaleate] + CC(C)C[C@H](NC(=O)[C@H](CCc1ccccc1)NC(=O)CN1CCOCC1)C(=O)N[C@@H](Cc1ccccc1)C(=O)N[C@@H](CC(C)C)C(=O)[C@@]1(C)CO1 [Carfilzomib],cell viability of combination,[1],86.1
same,cell viability of combination,[2],26.6
same,cell viability of combination,[3],12.9
Cn1cnc2c(F)c(Nc3ccc(Br)cc3F)c(C(=O)NOCCO)cc21 + CC(C)C[C@H](NC(=O)[C@H](CCc1ccccc1)NC(=O)CN1CCOCC1)C(=O)N[C@@H](Cc1ccccc1)C(=O)N[C@@H](CC(C)C)C(=O)[C@@]1(C)CO1 [Carfilzomib],cell viability of combination,[1],67.1
same,cell viability of combination,[2],50.1
same,cell viability of combination,[3],36.1
Cl.Clc1ccccc1CN1CCc2sccc2C1 [Ticlopidine HCl] + CN(C)C/C=C/C(=O)Nc1cc2c(Nc3ccc(F)c(Cl)c3)ncnc2cc1O[C@H]1CCOC1 [Afatinib],cell viability of combination,[4],57.8
same,cell viability of combination,[5],75.9
same,cell viability of combination,[6],47.9
CN1CCN(c2ccc(C(=O)/N=c3\[nH][nH]c4ccc(Cc5cc(F)cc(F)c5)cc34)c(NC3CCOCC3)c2)CC1 [Entrectinib] + CC(C)C[C@H](NC(=O)[C@H](CCc1ccccc1)NC(=O)CN1CCOCC1)C(=O)N[C@@H](Cc1ccccc1)C(=O)N[C@@H](CC(C)C)C(=O)[C@@]1(C)CO1 [Carfilzomib],cell viability of combination,[1],90.7
same,cell viability of combination,[2],45
same,cell viability of combination,[3],10.1
C=C1C(=CC=C2CCCC3(C)C2CCC3C(C)CCCC(C)C)CC(O)CC1O (stereo not drawn) [Alfacalcidol] + CC(C)C[C@H](NC(=O)[C@H](CCc1ccccc1)NC(=O)CN1CCOCC1)C(=O)N[C@@H](Cc1ccccc1)C(=O)N[C@@H](CC(C)C)C(=O)[C@@]1(C)CO1 [Carfilzomib],cell viability of combination,[1],55.4
same,cell viability of combination,[2],41
same,cell viability of combination,[3],16.6
CCc1oc2ccccc2c1C(=O)c1cc(Br)c(O)c(Br)c1 [Benzbromarone] + CC(C)C[C@H](NC(=O)[C@H](CCc1ccccc1)NC(=O)CN1CCOCC1)C(=O)N[C@@H](Cc1ccccc1)C(=O)N[C@@H](CC(C)C)C(=O)[C@@]1(C)CO1 [Carfilzomib],cell viability of combination,[1],84.6
same,cell viability of combination,[2],63.1
same,cell viability of combination,[3],20.1
CN(C)CC=CC(=O)Nc1cc2c(Nc3ccc(F)c(Cl)c3)ncnc2cc1OC1CCOC1 (stereo not drawn) [Afatinib (BIBW2992)] + CC(C)C[C@H](NC(=O)[C@H](CCc1ccccc1)NC(=O)CN1CCOCC1)C(=O)N[C@@H](Cc1ccccc1)C(=O)N[C@@H](CC(C)C)C(=O)[C@@]1(C)CO1 [Carfilzomib],cell viability of combination,[1],63.1
same,cell viability of combination,[2],26.2
same,cell viability of combination,[3],12.3
CC1CC(=O)NN=C1c1ccc(NN=C(C#N)C#N)cc1 (stereo not drawn) [Levosimendan] + CC(C)C[C@H](NC(=O)[C@H](CCc1ccccc1)NC(=O)CN1CCOCC1)C(=O)N[C@@H](Cc1ccccc1)C(=O)N[C@@H](CC(C)C)C(=O)[C@@]1(C)CO1 [Carfilzomib],cell viability of combination,[1],74.1
same,cell viability of combination,[2],61.5
same,cell viability of combination,[3],21.5
